# Article PMC11006913
# Changes are numbered by the printed parent chain.
# Assays:
# Assay in all cases: PBM; 200 nM protein, PBS
# Conditions in all cases: dsDNA, one strand shown
# [1] = target: T1, SIX6 (Homo sapiens, UniProt O95475 114-200, L167I)
# T1 sequence: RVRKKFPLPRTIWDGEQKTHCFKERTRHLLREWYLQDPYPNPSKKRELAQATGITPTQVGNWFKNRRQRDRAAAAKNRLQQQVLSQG
# [2] = target: T2, SIX6 (Homo sapiens, UniProt O95475 114-200, L143V)
# T2 sequence: T1 sequence with L30V, I54L
# [3] = target: T3, SIX6 (Homo sapiens, UniProt O95475 114-200, H141N)
# T3 sequence: T1 sequence with H28N, I54L
# [4] = target: T4, SIX6 (Homo sapiens, UniProt O95475 114-200, T165P)
# T4 sequence: T1 sequence with T52P, I54L
# [5] = target: T5, SIX6 (Homo sapiens, UniProt O95475 114-200, L167M)
# T5 sequence: T1 sequence with I54M
# [6] = target: T6, SIX6 (Homo sapiens, UniProt O95475 114-200, L143M)
# T6 sequence: T1 sequence with L30M, I54L
# [7] = target: T7, SIX6 (Homo sapiens, UniProt O95475 114-200, L143I)
# T7 sequence: T1 sequence with L30I, I54L
# [8] = target: T8, SIX6 (Homo sapiens, UniProt O95475 114-200, T165G)
# T8 sequence: T1 sequence with T52G, I54L
# [9] = target: T9, SIX6 (Homo sapiens, UniProt O95475 114-200, T139Q)
# T9 sequence: T1 sequence with T26Q, I54L
# [10] = target: T10, SIX6 (Homo sapiens, UniProt O95475 114-200, T165A)
# T10 sequence: T1 sequence with T52A, I54L
# [11] = target: T11, SIX6 (Homo sapiens, UniProt O95475 114-200, L167V)
# T11 sequence: T1 sequence with I54V
# [12] = target: T12, SIX6 (Homo sapiens, UniProt O95475 114-200)
# T12 sequence: T1 sequence with I54L
# [13] = target: T13, SIX6 (Homo sapiens, UniProt O95475 114-200, T165I)
# T13 sequence: T1 sequence with T52I, I54L
Sequence,binding signal [1],binding signal [2],binding signal [3],binding signal [4],binding signal [5],binding signal [6],binding signal [7],binding signal [8],binding signal [9],binding signal [10],binding signal [11],binding signal [12],binding signal [13]
ATATACAC,"10.9 upbm affinity estimate (log intensity, higher = more binding, comparable within an allelic series)","10.4 upbm affinity estimate (log intensity, higher = more binding, comparable within an allelic series)","10.9 upbm affinity estimate (log intensity, higher = more binding, comparable within an allelic series)","10.1 upbm affinity estimate (log intensity, higher = more binding, comparable within an allelic series)","10.8 upbm affinity estimate (log intensity, higher = more binding, comparable within an allelic series)","10.9 upbm affinity estimate (log intensity, higher = more binding, comparable within an allelic series)","10.4 upbm affinity estimate (log intensity, higher = more binding, comparable within an allelic series)","11.1 upbm affinity estimate (log intensity, higher = more binding, comparable within an allelic series)","11 upbm affinity estimate (log intensity, higher = more binding, comparable within an allelic series)","10.9 upbm affinity estimate (log intensity, higher = more binding, comparable within an allelic series)","10.7 upbm affinity estimate (log intensity, higher = more binding, comparable within an allelic series)","10.9 upbm affinity estimate (log intensity, higher = more binding, comparable within an allelic series)","10.9 upbm affinity estimate (log intensity, higher = more binding, comparable within an allelic series)"
GCGTATCA,"11.3 upbm affinity estimate (log intensity, higher = more binding, comparable within an allelic series)","10.2 upbm affinity estimate (log intensity, higher = more binding, comparable within an allelic series)","11.1 upbm affinity estimate (log intensity, higher = more binding, comparable within an allelic series)","9.54 upbm affinity estimate (log intensity, higher = more binding, comparable within an allelic series)","10.5 upbm affinity estimate (log intensity, higher = more binding, comparable within an allelic series)","11.2 upbm affinity estimate (log intensity, higher = more binding, comparable within an allelic series)","10.3 upbm affinity estimate (log intensity, higher = more binding, comparable within an allelic series)","11.3 upbm affinity estimate (log intensity, higher = more binding, comparable within an allelic series)","11.2 upbm affinity estimate (log intensity, higher = more binding, comparable within an allelic series)","11.3 upbm affinity estimate (log intensity, higher = more binding, comparable within an allelic series)","10.9 upbm affinity estimate (log intensity, higher = more binding, comparable within an allelic series)","11.1 upbm affinity estimate (log intensity, higher = more binding, comparable within an allelic series)","11.1 upbm affinity estimate (log intensity, higher = more binding, comparable within an allelic series)"
GATATCCC,"11.1 upbm affinity estimate (log intensity, higher = more binding, comparable within an allelic series)","10.2 upbm affinity estimate (log intensity, higher = more binding, comparable within an allelic series)","11.1 upbm affinity estimate (log intensity, higher = more binding, comparable within an allelic series)","9.49 upbm affinity estimate (log intensity, higher = more binding, comparable within an allelic series)","10.8 upbm affinity estimate (log intensity, higher = more binding, comparable within an allelic series)","11 upbm affinity estimate (log intensity, higher = more binding, comparable within an allelic series)","10.2 upbm affinity estimate (log intensity, higher = more binding, comparable within an allelic series)","11.2 upbm affinity estimate (log intensity, higher = more binding, comparable within an allelic series)","11.1 upbm affinity estimate (log intensity, higher = more binding, comparable within an allelic series)","11 upbm affinity estimate (log intensity, higher = more binding, comparable within an allelic series)","11 upbm affinity estimate (log intensity, higher = more binding, comparable within an allelic series)","11 upbm affinity estimate (log intensity, higher = more binding, comparable within an allelic series)","11 upbm affinity estimate (log intensity, higher = more binding, comparable within an allelic series)"
CAGGGCGC,"9.09 upbm affinity estimate (log intensity, higher = more binding, comparable within an allelic series)","8.83 upbm affinity estimate (log intensity, higher = more binding, comparable within an allelic series)","9.07 upbm affinity estimate (log intensity, higher = more binding, comparable within an allelic series)","9 upbm affinity estimate (log intensity, higher = more binding, comparable within an allelic series)","8.98 upbm affinity estimate (log intensity, higher = more binding, comparable within an allelic series)","9.04 upbm affinity estimate (log intensity, higher = more binding, comparable within an allelic series)","8.98 upbm affinity estimate (log intensity, higher = more binding, comparable within an allelic series)","9.07 upbm affinity estimate (log intensity, higher = more binding, comparable within an allelic series)","8.97 upbm affinity estimate (log intensity, higher = more binding, comparable within an allelic series)","8.99 upbm affinity estimate (log intensity, higher = more binding, comparable within an allelic series)","9.01 upbm affinity estimate (log intensity, higher = more binding, comparable within an allelic series)","9.01 upbm affinity estimate (log intensity, higher = more binding, comparable within an allelic series)","8.97 upbm affinity estimate (log intensity, higher = more binding, comparable within an allelic series)"
ATTGATAC,"11.4 upbm affinity estimate (log intensity, higher = more binding, comparable within an allelic series)","10.5 upbm affinity estimate (log intensity, higher = more binding, comparable within an allelic series)","11.5 upbm affinity estimate (log intensity, higher = more binding, comparable within an allelic series)","9.95 upbm affinity estimate (log intensity, higher = more binding, comparable within an allelic series)","10.8 upbm affinity estimate (log intensity, higher = more binding, comparable within an allelic series)","11.2 upbm affinity estimate (log intensity, higher = more binding, comparable within an allelic series)","10.5 upbm affinity estimate (log intensity, higher = more binding, comparable within an allelic series)","11.4 upbm affinity estimate (log intensity, higher = more binding, comparable within an allelic series)","11.2 upbm affinity estimate (log intensity, higher = more binding, comparable within an allelic series)","11.4 upbm affinity estimate (log intensity, higher = more binding, comparable within an allelic series)","11.2 upbm affinity estimate (log intensity, higher = more binding, comparable within an allelic series)","11.2 upbm affinity estimate (log intensity, higher = more binding, comparable within an allelic series)","11.2 upbm affinity estimate (log intensity, higher = more binding, comparable within an allelic series)"
GGCCTCCA,"8.94 upbm affinity estimate (log intensity, higher = more binding, comparable within an allelic series)","8.93 upbm affinity estimate (log intensity, higher = more binding, comparable within an allelic series)","8.87 upbm affinity estimate (log intensity, higher = more binding, comparable within an allelic series)","9.13 upbm affinity estimate (log intensity, higher = more binding, comparable within an allelic series)","8.94 upbm affinity estimate (log intensity, higher = more binding, comparable within an allelic series)","8.87 upbm affinity estimate (log intensity, higher = more binding, comparable within an allelic series)","8.9 upbm affinity estimate (log intensity, higher = more binding, comparable within an allelic series)","9 upbm affinity estimate (log intensity, higher = more binding, comparable within an allelic series)","8.8 upbm affinity estimate (log intensity, higher = more binding, comparable within an allelic series)","8.84 upbm affinity estimate (log intensity, higher = more binding, comparable within an allelic series)","9.03 upbm affinity estimate (log intensity, higher = more binding, comparable within an allelic series)","8.82 upbm affinity estimate (log intensity, higher = more binding, comparable within an allelic series)","8.87 upbm affinity estimate (log intensity, higher = more binding, comparable within an allelic series)"
